# Assay results reported in PubChem BioAssay.
# A number with no mark means an inactive call. Records with an inconclusive call do not appear. For part of these data: Measured potencies and affinities stand elsewhere. Active and inactive are the calls of the source. Unless noted, the rule behind the calls is not given here.
# How the values were obtained:
# [1] = viability loss in pontine glioma line – cell-based, SU-DIPG-XIII, MIPE5.0, CellTiter-Glo, qHTS, dose response (AID 1347064; cut-off not given, nearly all actives have AC50 up to about 23 µM;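 for AC50: cells exposed to compound for 48 hours before the viability read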); conditions: CellTiter-Glo ATP luminescence
# [2] = tested on: Aerobactin synthetase IucA (Klebsiella pneumoniae); test: inhibition of K. pneumoniae IucA enzyme – biochemical, Tocris library, absorbance (AID 1345561); conditions: purified IucA enzyme assay, absorbance (OD) read-out; active compounds read low;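 tested at 8 µM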;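 note: 100% = enzyme without compound and 0% = no enzyme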
# [3] = chitosan synthesis blockers in C. neoformans – flow cytometry, Cibacron Brilliant Red staining (AID 1347148); conditions: Cryptococcus neoformans chitosan, active compounds read low; at 99.1 µM unless noted;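 note: compound exposure lasted three days at 37 degrees C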
# [4] = target: Tyrosine-protein kinase ABL1 (Homo sapiens) (UniProt P00519); test: PubChem AID 493040; conditions: kinase panel binding, pKi
# [5] = antimalarial activity against Dd2 strain (AID 2302;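 active = growth inhibition above 50% at the single 2 µM test dose, taken to imply half-maximal potency below 2 µM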;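 note: 0% = DMSO untreated growth and 100% = chloroquine plus artemisinin killed control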); conditions: P. falciparum Dd2 in RBCs, LDH growth readout, 72 h; at 2 µM; active compounds read high
# [6] = human hepatoma cell viability loss – ATP luminescence, cytotoxicity control for P. falciparum antimalarial project, primary screen (AID 2303;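 active = inhibition above 50%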;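 note: 0% = DMSO wells and 100% = digitonin-killed cells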); conditions: HepG2 viability, 24-48 h, at 10 µM, active compounds read high
# [7] = target: L-lactate dehydrogenase (Plasmodium falciparum (isolate CDC / Honduras)) (UniProt Q27743); test: PfLDH activity inhibition – cell lysate, 3D7 strain, counter-screen for P. falciparum growth inhibition project (AID 2304);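 note: 0% = vehicle and 100% = reference inhibitor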; conditions: P. falciparum 3D7 crude extract, LDH APAD/NBT absorbance; at 2 µM; active compounds read high
# [8] = inhibition of 3D7 malaria parasite growth – strain 3D7 (AID 2306);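 note: 0% = DMSO wells and 100% = chloroquine plus artemisinin control wells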; conditions: P. falciparum 3D7 erythrocytic growth, LDH absorbance, 72 h; at 2 µM; active compounds read high
# [9] = target: Calcium-dependent protein kinase 1 (Plasmodium falciparum (isolate 3D7)) (UniProt P62344); test: PfCDPK1 kinase inhibitors, biochemical, TCAMS library (AID 1159585; cut-off not given, nearly all actives have IC50 up to about 0.98 µM;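 note: inhibitors leave more ATP so luminescence rises with inhibition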); conditions: recombinant PfCDPK1, Kinase-Glo ATP depletion luminescence
# [10] = target: Plasmodium falciparum protein kinase 6 (PK6, PF3D7_1337100) (UniProt Q8IDW1); test: PfPK6 kinase inhibitors, biochemical, TCAMS library (AID 1159586); conditions: recombinant PfPK6, Kinase-Glo ATP depletion luminescence
# [11] = target: Protein kinase 7 (PK7), Plasmodium falciparum 3D7 (PF3D7_0213400) (UniProt Q7YTF7); test: inhibition of Plasmodium PK7 catalytic activity – biochemical, TCAMS antimalarial set, Kinase-Glo luminescence (AID 1159587); conditions: recombinant PfPK7, Kinase-Glo ATP depletion luminescence
# [12] = target: Calcium-dependent protein kinase 4 (Plasmodium falciparum (isolate 3D7)) (UniProt Q8IBS5); test: PfCDPK4 kinase inhibitors, biochemical, TCAMS library (AID 1159588; cut-off not given, nearly all actives have IC50 up to about 0.91 µM); conditions: recombinant PfCDPK4, Kinase-Glo ATP depletion luminescence
# [13] = compounds altering circadian rhythm period length – cell-based, LOPAC library, luminescence reporter (AID 2774); conditions: circadian reporter cells, at 7 µM, actives lie on both sides;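 note: values are relative to mean of DMSO wells on each plate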
# [14] = tested on: Hepatitis C virus NS3 helicase; test: blockers of NS3h binding to ssDNA – biochemical, fluorescence polarization, LOPAC1280 library, primary screen (AID 687035; in the data active = inhibition above about 37%); conditions: Purified HCV NS3 helicase, Cy5-dT15 ssDNA binding fluorescence polarization; active compounds read high; concentration not given here
# [15] = compounds altering Cy5-DNA-NS3h complex signal – biochemical, LOPAC1280, artefact control for HCV NS3 helicase inhibitor project (AID 687037); conditions: Cy5-DNA-NS3h complex fluorescence interference counterscreen
# [16] = blockers of cellular phospholipid synthesis – cell-based, LOPAC library, screen 4, primary screen (AID 1347384); conditions: animal cells, phospholipid biosynthesis inhibition screen; at 10 µM
# [17] = compounds altering viability of human ES cells (AID 493140); conditions: human embryonic stem cell survival screen; active compounds read high;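 note: cells exposed to compounds for four days before counting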
# Chain of Protein kinase 7 (PK7), Plasmodium falciparum 3D7 (PF3D7_0213400) (Q7YTF7 1-343): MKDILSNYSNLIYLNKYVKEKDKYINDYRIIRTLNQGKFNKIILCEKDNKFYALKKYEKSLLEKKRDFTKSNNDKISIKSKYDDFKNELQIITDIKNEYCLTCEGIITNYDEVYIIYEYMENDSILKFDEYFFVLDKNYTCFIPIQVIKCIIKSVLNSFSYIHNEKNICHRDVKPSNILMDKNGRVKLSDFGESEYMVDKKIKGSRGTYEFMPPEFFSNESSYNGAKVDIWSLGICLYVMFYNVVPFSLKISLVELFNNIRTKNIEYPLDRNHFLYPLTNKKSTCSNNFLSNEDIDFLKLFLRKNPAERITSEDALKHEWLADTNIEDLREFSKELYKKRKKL
# Chain of Calcium-dependent protein kinase 4 (Plasmodium falciparum (isolate 3D7)) (Q8IBS5 whole entry, looked up): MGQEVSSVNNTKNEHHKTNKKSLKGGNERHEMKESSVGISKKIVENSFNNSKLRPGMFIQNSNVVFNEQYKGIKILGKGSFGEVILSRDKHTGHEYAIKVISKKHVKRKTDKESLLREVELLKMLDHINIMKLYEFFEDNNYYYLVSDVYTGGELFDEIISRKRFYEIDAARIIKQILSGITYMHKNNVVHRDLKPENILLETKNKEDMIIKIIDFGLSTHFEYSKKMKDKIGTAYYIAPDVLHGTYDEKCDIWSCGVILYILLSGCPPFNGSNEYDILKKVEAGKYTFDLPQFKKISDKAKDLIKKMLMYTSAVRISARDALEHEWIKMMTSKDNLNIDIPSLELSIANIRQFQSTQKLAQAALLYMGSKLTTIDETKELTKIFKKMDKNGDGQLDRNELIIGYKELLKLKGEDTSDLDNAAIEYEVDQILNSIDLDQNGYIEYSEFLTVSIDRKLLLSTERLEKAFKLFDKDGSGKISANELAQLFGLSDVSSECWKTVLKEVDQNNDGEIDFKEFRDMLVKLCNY
# Chain of L-lactate dehydrogenase (Plasmodium falciparum (isolate CDC / Honduras)) (Q27743 whole entry, looked up): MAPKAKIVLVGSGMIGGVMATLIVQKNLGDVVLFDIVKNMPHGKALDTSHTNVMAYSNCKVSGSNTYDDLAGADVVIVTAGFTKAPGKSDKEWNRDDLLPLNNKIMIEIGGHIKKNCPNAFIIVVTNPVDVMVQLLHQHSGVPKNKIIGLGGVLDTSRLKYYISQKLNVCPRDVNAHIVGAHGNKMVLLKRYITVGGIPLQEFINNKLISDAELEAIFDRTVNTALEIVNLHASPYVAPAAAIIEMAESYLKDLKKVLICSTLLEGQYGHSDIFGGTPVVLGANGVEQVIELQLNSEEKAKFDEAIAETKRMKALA
# Chain of Plasmodium falciparum protein kinase 6 (PK6, PF3D7_1337100) (Q8IDW1 1-305): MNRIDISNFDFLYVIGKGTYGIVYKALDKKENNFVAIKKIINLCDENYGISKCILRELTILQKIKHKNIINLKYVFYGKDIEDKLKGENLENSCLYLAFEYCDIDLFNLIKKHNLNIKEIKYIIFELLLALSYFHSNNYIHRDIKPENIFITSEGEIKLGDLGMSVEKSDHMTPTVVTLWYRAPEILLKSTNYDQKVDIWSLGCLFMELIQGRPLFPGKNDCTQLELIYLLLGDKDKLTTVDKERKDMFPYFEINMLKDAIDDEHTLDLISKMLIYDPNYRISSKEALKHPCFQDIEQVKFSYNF
# Chain of Calcium-dependent protein kinase 1 (Plasmodium falciparum (isolate 3D7)) (P62344 whole entry, looked up): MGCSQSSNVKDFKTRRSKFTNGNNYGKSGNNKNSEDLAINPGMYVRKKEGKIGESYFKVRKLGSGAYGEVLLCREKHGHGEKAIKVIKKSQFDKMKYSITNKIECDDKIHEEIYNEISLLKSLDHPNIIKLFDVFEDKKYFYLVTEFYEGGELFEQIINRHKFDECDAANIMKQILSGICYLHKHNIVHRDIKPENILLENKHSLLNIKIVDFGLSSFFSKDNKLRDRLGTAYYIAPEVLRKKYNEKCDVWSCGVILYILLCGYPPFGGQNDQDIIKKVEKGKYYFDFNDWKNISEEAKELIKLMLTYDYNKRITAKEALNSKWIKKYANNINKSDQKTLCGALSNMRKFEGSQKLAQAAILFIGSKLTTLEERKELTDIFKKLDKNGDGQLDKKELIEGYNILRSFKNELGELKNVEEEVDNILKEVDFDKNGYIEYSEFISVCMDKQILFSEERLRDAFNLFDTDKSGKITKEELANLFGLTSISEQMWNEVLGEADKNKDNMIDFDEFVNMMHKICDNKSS
# Chain of Tyrosine-protein kinase ABL1 (Homo sapiens) (P00519 whole entry, looked up): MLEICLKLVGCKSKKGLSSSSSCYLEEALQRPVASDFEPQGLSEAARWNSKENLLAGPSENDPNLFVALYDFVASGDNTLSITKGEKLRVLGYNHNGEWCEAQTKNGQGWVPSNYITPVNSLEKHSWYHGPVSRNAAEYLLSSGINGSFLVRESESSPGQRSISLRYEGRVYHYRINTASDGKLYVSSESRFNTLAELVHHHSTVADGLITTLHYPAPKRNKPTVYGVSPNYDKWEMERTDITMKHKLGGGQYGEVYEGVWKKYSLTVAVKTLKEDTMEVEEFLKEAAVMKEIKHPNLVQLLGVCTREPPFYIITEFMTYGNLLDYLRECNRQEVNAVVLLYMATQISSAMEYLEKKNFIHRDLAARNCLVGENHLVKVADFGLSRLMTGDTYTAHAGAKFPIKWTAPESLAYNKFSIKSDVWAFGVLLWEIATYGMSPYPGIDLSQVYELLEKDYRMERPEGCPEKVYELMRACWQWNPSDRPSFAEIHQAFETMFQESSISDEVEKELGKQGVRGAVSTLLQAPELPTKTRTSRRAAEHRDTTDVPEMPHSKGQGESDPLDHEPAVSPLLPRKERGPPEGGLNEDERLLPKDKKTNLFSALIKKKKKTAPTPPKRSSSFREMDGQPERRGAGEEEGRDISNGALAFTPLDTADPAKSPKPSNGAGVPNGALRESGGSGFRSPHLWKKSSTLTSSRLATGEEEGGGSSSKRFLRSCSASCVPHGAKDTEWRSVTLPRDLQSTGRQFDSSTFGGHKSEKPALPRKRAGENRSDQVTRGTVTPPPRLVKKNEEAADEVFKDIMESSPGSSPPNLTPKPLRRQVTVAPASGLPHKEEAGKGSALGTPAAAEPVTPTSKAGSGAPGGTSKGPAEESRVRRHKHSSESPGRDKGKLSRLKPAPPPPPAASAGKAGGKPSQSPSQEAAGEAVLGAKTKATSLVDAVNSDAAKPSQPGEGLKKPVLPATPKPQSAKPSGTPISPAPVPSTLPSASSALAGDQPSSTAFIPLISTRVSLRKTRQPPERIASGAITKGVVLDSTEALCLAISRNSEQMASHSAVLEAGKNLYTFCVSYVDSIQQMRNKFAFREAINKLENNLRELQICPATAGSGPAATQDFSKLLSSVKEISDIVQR
compound,measurement,setting,value
Cn1cc(/C=C2\C(=O)Nc3cccnc32)c2ccccc21,AC50,[1],8.33 µM (active)
Fc1ccc(-c2nc3n(c2-c2ccncc2)CCS3)cc1,remaining activity,[2],117%
Cn1c(=O)c(Oc2ccc(F)cc2F)cc2cnc(NC3CCOCC3)nc21,outcome,[1],inactive
NC(=O)c1ccc(-c2nc(-c3ccc4c(c3)OCO4)c(-c3ccccn3)[nH]2)cc1,remaining activity,[2],110%
same,fold fluorescence,[3],18.6 [at 130.1 µM]
same,outcome,[4],inactive
CN(C)c1cc2c(Nc3ccc4nc(Cc5ccccc5)[nH]c4c3)ncnc2cn1,growth inhibition,[5],29%
same,inhibition,[6],11%
same,inhibition,[7],0%
same,growth inhibition,[8],85% (active)
same,outcome,[9],inactive
same,outcome,[10],inactive
same,outcome,[11],inactive
same,outcome,[12],inactive
CN(C)c1cc2c(Nc3ccc4c(cnn4Cc4ccccc4)c3)ncnc2cn1,period change,[13],0.33 h
same,inhibition,[14],-1%
same,fluorescence ratio (interference),[15],1
same,outcome,[16],inactive
Cc1ccc(O)cc1Nc1ccnc2cc(-c3ccccn3)ccc12,growth inhibition,[5],98% (active)
same,inhibition,[6],6%
same,inhibition,[7],-2%
same,growth inhibition,[8],97% (active)
same,outcome,[9],inactive
same,outcome,[10],inactive
same,outcome,[11],inactive
same,outcome,[12],inactive
Cn1cc(C2=C(c3cn(CCCSC(=N)N)c4ccccc34)C(=O)NC2=O)c2ccccc21,survival,[17],72.7
same,remaining activity,[2],106%
same,fold fluorescence,[3],10.1 [at 109.3 µM]
Nc1ncnc2occ(-c3ccc(NC(=O)Nc4cc(C(F)(F)F)ccc4F)cc3)c12,growth inhibition,[5],99% (active)
same,inhibition,[6],57% (active)
same,inhibition,[7],-1%
same,growth inhibition,[8],99% (active)
same,outcome,[11],inactive
same,outcome,[12],inactive
COc1ccc(-c2oc3ncnc(N)c3c2-c2ccc(NC(=O)Nc3cc(C(F)(F)F)ccc3F)cc2)cc1,AC50,[1],3.72 µM (active)
